# High-throughput results: PubChem, National Center for Advancing Translational Sciences (NCATS)
# A selection: hits, their analogues and other compounds. The true share with any hit is near 10%.
# MmCpn inh = inhibitors of Methanococcus maripaludis chaperonin TRiC (MmCpn); purified Mm-Cpn ATPase, ADP Transcreener TR-FRET; Potency, µM (highest dose often 76.9 µM), for inactives: at the top dose activity, negative = inhibition, usual class: inhibitors; 330,000 compounds, 0.031% hits; AID 504842; note: potency is the fitted concentration of half-maximal effect; nearly all actives have a fitted effect of over 80% in size
#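 ATPase turnover read by TR-FRET ADP competition (Eu cryptate antibody/ADP-d2, 665/590 nm): 10uM ATP final, 25nM Mm-CPN final, 30 min 37degC after 10-min compound preincubation, pH 7.4 Tris/KCl/MgCl2/DTT buffer.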
# PLK1 PBD block = inhibitors of human PLK1 polo-box domain binding. Potency, µM, for the others: max response, negative = inhibition, usual class: inhibitors. P53350. AID 720504. Plk1 PBD binding of FITC phosphopeptide, fluorescence polarization. 360,000 compounds, 2.8% hits; note: potency is the fitted concentration of half-maximal effect; series mostly up to about 57 µM; nearly all actives have a fitted effect of over 65% in size
# Target sequence (P53350 whole entry, looked up, the tested form may be a part): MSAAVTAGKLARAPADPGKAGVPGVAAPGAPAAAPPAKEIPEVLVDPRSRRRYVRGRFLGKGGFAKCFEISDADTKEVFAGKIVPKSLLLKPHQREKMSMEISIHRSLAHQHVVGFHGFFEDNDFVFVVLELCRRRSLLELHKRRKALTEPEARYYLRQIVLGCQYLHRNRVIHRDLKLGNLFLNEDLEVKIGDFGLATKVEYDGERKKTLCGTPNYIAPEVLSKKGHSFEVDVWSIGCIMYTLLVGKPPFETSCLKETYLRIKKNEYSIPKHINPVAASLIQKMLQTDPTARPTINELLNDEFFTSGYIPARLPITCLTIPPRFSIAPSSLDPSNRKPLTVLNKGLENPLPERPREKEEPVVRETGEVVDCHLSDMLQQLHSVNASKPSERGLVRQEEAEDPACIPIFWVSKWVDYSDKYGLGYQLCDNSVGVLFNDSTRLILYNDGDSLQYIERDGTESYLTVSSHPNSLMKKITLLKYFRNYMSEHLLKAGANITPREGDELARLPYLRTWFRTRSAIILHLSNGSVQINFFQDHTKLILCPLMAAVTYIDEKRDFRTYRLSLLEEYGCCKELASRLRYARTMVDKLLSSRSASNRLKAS
# CCT modulator = cytosolic chaperonin activity modulation; purified chaperonin ATPase assay, HTRF ADP detection, 30 min; activity change, % (concentration not given with the values), hits read low; 360,000 compounds, 0.3% hits; in the data active = activity change below about -30%
#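 Nucleotide hydrolysis assay: TRiC at 20–40 nM final (set by batch activity) with 10 uM ATP, 30 min at 37 °C, in presence of 76 uM compound. Detection by competitive ADP HTRF, 30 min ambient.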
# G9a block = G9a (human) methyltransferase inhibition; G9a H3K9 monomethylation, AlphaScreen, 2 h; Potency, µM (top dose mostly 102 µM), without a hit: at the highest dose activity, negative = inhibition, actives largely listed as inhibitors; 350,000 compounds, 8.8% hits; AID 504332; note: potency is the fitted concentration of half-maximal effect; nearly all actives have a fitted effect of over 75% in size
#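 Signal arises when biotinylated H3K9 peptide, once monomethylated, bridges streptavidin donor and antibody-captured acceptor beads. Enzyme at 20 nM was preincubated 15 min with test compounds; peptide 500 nM and SAM 20 uM then reacted for 2 h.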
# Sfp inh = Sfp phosphopantetheinyl transferase inhibition; Biochemical Sfp PPTase activity, qHTS; 310,000 compounds, 3.5% hits; Potency, µM, for inactives: largest response in the series, negative = inhibition, usual class: inhibitors; Q9F4F7;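 note: the enzyme is Sfp with the accession as filed and its product quenches rhodamine fluorescence; potency is the fitted concentration of half-maximal effect; 0% = enzyme reaction without inhibitor and -100% = no enzyme wells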
#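 Fluorescence-quenching assay: 15 nM Sfp-PPTase preincubated 15 min at room temperature with compound, then 5 uM rhodamine-CoA and 12.5 uM BHQ-2-labelled YbbR peptide added. Fluorescence (ex 525/em 598 nm) read at start and after 30 min; difference gives rate.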
# VDR inhibitor = blocks the human vitamin D receptor; VDR-SRC2-3 peptide fluorescence polarization, 2 h; Potency, µM, without a hit: max response, negative = inhibition, hits mostly inhibitors; 400,000 compounds, 0.93% hits; P11473; note: potency is the fitted concentration of half-maximal effect
#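 Compounds are added to VDR with labelled SRC2-3 coactivator peptide and held 2 h at room temperature. Inhibition of the VDR–peptide interaction is then read as a change in fluorescence polarization.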
# * = called active by the depositor; ? = inconclusive; / = no result shown; [ ] = remark or other dose. Unless noted, calls come from the whole dose curve; as a rule, active = well fitted curve in the direction sought with a large enough effect; inconclusive = small, poorly fitted or top-dose-only effect, or another doubt; inactive = no such curve, though single readings can be large; an effect the other way counts as inactive or inconclusive. Unless noted, % is set by controls: 0 for no effect and ±100 for the full control effect.
SMILES,MmCpn inh,PLK1 PBD block,CCT modulator,G9a block,Sfp inh,VDR inhibitor
CS(=O)(=O)N(CC(=O)NCCc1ccccc1)C1CCCCC1,0.1%,-11.2%,1.8,?,-2.1%,0.1%
CCC(c1c(C)n(C)n(-c2ccccc2)c1=O)c1c(C)n(C)n(-c2ccccc2)c1=O,0.0%,-4.0%,1.8,4.6%,14.3%,-4.5%
CO/C=C\C=C/c1nnn(-c2ccc(Cl)cc2)n1,-10.7%,?,-4.4,50.1µM*,4.47µM*,?
CC(=O)Nc1ccc(S(=O)(=O)NC2(C(F)(F)F)C(=O)Nc3c2c(=O)[nH]c(=O)n3-c2ccc(C)c(C)c2)cc1 (stereo not drawn),/,/,/,-0.1%[59 µM],/,11.2%
COc1ccc(/C=C/C(=O)OCC(=O)Nc2ccc(N3CCOCC3)cc2)cc1OC,-3.6%,1.0%,0.1,-16.4%,-1.3%,-5.4%
CN(C)CCN(C(=O)c1ccc2ccccc2c1)c1nc2c(F)cccc2s1,0.2%,2.5%,-2.3,39.8µM*,-4.3%,-12.2%
Cc1ccc(-c2nc3ccccc3[nH]2)s1,-2.4%,-16.7%,0.7,7.94µM*,50.1µM*,2.6%
CCCC[P+](CCCC)(CCCC)Cc1ccc(NC(=O)[C@@H](Cc2ccc3ccccc3c2)NC(=NC2CCCCC2)NC2CCCCC2)cc1,/,/,/,/,?,3.0%
COc1ccc(N2CC(NC(=O)CCc3ccccc3)CC2=O)cc1OC (stereo not drawn),/,/,/,-1.2%[59 µM],/,4.4%
CN1CCc2c(sc(NC(=O)c3ccco3)c2C(N)=O)C1,-0.6%,-8.3%,-0.6,/,-2.9%,-8.2%
Cc1cccc(N2CCN(C3(c4ccccc4)C(=O)c4ccccc4C3=O)CC2C)c1 (stereo not drawn),/,/,/,8.91µM*,/,8.1%
CCc1ccc(-c2nn(CC(=O)NC3CCCCC3)c3c2cnc2ccc(OC)cc23)cc1,/,/,/,5.8%[59 µM],/,15.0%
Cc1nc2nc(SCC(=O)NC(C)c3ccccc3)nn2c(C)c1Cc1c(F)cccc1Cl (stereo not drawn),/,/,/,-3.9%[59 µM],/,5.5%
COc1cccc(-c2cncnc2NCc2ccccc2)c1,/,/,/,/,-7.0%,4.2%
CC1C(=O)NN=C1C(=O)N/N=C\C(Br)=C\c1ccccc1 (stereo not drawn),-7.4%,-5.1%,0.0,-5.5%,50.1µM*,-7.3%
Cc1cccc(-c2nnc(SCc3cc(=O)c4cccc(Cl)c4[nH]3)n2C)c1,/,/,/,-1.7%[59 µM],/,4.6%
Cc1ccc2[nH]cc(C(=O)CN3CCN(C)CC3)c2c1,-2.5%,-8.3%,-0.6,/,-1.0%,-1.9%
CCC(C)(C)n1nnnc1C(c1cc2cccc(C)c2[nH]c1=O)N1CCCC1 (stereo not drawn),-4.2%,-10.9%,0.9,11.2µM*,-22.6%,22.4%
Cc1ccc(-c2cnc(NCc3ccc(C(F)(F)F)cc3)n2C)cc1,/,/,/,3.55µM*,/,-3.9%
Cc1cccc(C(O)C(O)c2cccc(C)n2)n1 (stereo not drawn),/,-2.0%,-84.6*,/,/,20.7%
CC(C)C(=O)Nc1c2c(nc3ccccc13)N(C)CC2,-18.7%,-4.0%,-0.3,-4.4%[0.0925 µM],11.6%,-9.1%
CN1CCc2c1nc1ccccc1c2N=C1CCCN1Cc1ccccc1,0.3%,21.2µM*,-2.3,-2.8%[59 µM],-8.1%,-20.3%
Oc1ccccc1C=NC1=NN(c2cccc(C(F)(F)F)c2)CC1,-4.9%,-4.7%,0.8,1µM*,-15.2%,-1.4%
COCCCNCCCCOc1ccccc1-c1ccccc1,-1.3%,-1.2%,0.9,14.1µM*,-21.6%,13.5%
O=C(CCc1nc(-c2ccccc2)no1)Nc1cccnc1,-2.8%,-6.8%,-1.1,56.2µM*,4.6%,-21.5%
SMILES,MmCpn inh,PLK1 PBD block,CCT modulator,G9a block,Sfp inh,VDR inhibitor
[O-]/[N+](=C\c1ccncc1)c1ccccc1,-2.5%,-11.1%,0.1,?,-27.9%,79.4µM*
Cc1nn2c(=O)cc(COC(=O)c3ccccc3NC(=O)c3cccs3)nc2s1,/,/,/,-0.4%[12.7 µM],/,-3.4%
CCCCNc1nc(CC(C)=O)ns1,-2.1%,-13.3%,0.4,-19.0%,-4.6%,4.6%
CS(=O)(=O)N1CCC2(CCN(C(=O)Nc3cccc(F)c3)CC2)CC1,/,/,/,-5.9%[12.7 µM],32.3%,0.1%
CC(C)C(=O)Nc1nc(-c2ccc(S(=O)(=O)N3CCOCC3)cc2)cs1,-11.6%,-15.3%,-3.2,23.8%,1.2%,5.5%
S=c1[nH]c(-c2ccc(Cl)cc2)cs1,-7.7%,9.47µM*,-7.9,35.5µM*,11.2µM*,?
CC(=O)N1c2ccc(S(=O)(=O)NCCC(=O)Nc3ccccc3C)cc2CC1C (stereo not drawn),0.1%,-7.7%,2.8,4.8%[59 µM],1.9%,-0.4%
Cc1ccc2c(c1)c1c(n2CC(O)CN2CCOCC2)CCCC1 (stereo not drawn),-5.2%,/,/,?,-3.4%,/
O=C(Cc1nc(=O)c2ccccc2s1)Nc1ccccc1,-3.6%,2.1%,-1.2,-7.2%,23.9%,-8.2%
COc1ccc(/C=N/NC(=O)CCSc2nc3ccccc3s2)cc1,-0.7%,29.9µM*,-2.3,-0.4%,4.6%,-24.8%
CCOC(=O)c1cc2c(ccn2C)n1CC(=O)N(Cc1ccccc1)c1ccccc1,-10.1%,-6.2%,-1.8,28.2µM*,9.4%,-8.4%
O=S(=O)(c1ccc(F)cc1)N1CCN(CC(O)COc2ccccc2F)CC1 (stereo not drawn),-0.1%,6.3%,-1.4,8.91µM*,56.2µM*,1.9%
Cc1cc2oc(=O)c(CC(=O)O)c(C)c2c2occ(C(C)(C)C)c12,0.6%,29.9µM*,0.3,?,-2.9%,-20.5%
CC1CCN(c2ccc3c(c2)S(=O)(=O)c2cccc(C(=O)NCc4ccc(F)cc4)c2C3=O)CC1,-0.8%,84.4µM*,-1.1,27.3%[2.33 µM],/,-13.6%
COc1ccc(C(=O)Nc2ccccc2N2CCCC2)cc1S(=O)(=O)N1CCOCC1,-1.2%,-17.1%,-2.1,10µM*,/,-10.4%
O=C(c1cccs1)N1CCN(Cc2ccccn2)CC1,-1.0%,-12.0%,-1.8,3.16µM*,?,15.9%
Cc1ccc(NC(=O)c2cccc(C(F)(F)F)c2)cc1NC(=O)c1[nH]cnc1C(N)=O,-2.5%,-2.6%,0.2,3.2%[0.501 µM],/,-0.6%
C=CCNC1=C(Cl)C(=O)c2ccccc2C1=O,-0.7%,-6.8%,-1.3,39.8µM*,-9.9%,-6.6%
CCC(CC)C(=O)NCCN1CCN(C(=O)C(CC)CC)CC1,-0.7%,-9.5%,-0.4,5.62µM*,12.3%,19.7%
O=C(CSc1ccc(-c2cccs2)nn1)Nc1ccccc1C(F)(F)F,/,/,/,-35.3%[59 µM],/,11.9%
CCOc1ccc(NC(=O)CSc2nc(-c3cccc(Cl)c3)nc3c2Cc2c(CO)cnc(C)c2O3)cc1,/,/,/,5.8%[59 µM],/,-4.7%
